This note sets out measurements from PubChem BioAssay (NCI).

This is part of a sample that, as a whole, favours compounds with a hit. Of some 83,000 tested, about 20% had one in any assay.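 Testing used 96-well plates and a 48-hour single-concentration exposure. Example: -40 means 40% of the starting cells died.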 Unmarked numbers belong to inactive results. The source made the active and inactive calls. Rule for the calls: active = growth percent below 10; inactive = the rest.

This assay relates to HL-60(TB) leukemia. Put plainly: NCI-60 one-dose screen, 48 h (100 = growth as untreated, 0 = no growth, -100 = all killed). The note with it: 10 µM unless noted.
With `Brc1ccc(C2CC(c3cccc(Nc4ccncc4)c3)=NN2c2ccccc2)cc1` (centres undefined), the growth was 56.9%.
The value for `COc1ccc(-c2nnc(COc3ccc(NC(=O)Nc4cccc(C(F)(F)F)c4)cc3F)o2)cc1` was 4.03% (active).
With `COc1ccc(/C=C/C(=O)C(CC2CCC2)C(=O)/C=C/c2ccc(OC)c(OC)c2)cc1OC` the figure was -27.5% (active); with `O=S(=O)(/N=C1C=C/C(=N\S(=O)(=O)c2ccccc2)c2ccccc2\1)c1ccccc1`, 100%; with `CC1(C)CC[C@]23CC[C@]4(C)[C@H](CC[C@@H]5[C@@]6(C)C/C(=C/c7ccncc7)C(=O)C(C)(C)[C@@H]6CC[C@]54C)[C@H]2[C@H]1OC3=O`, 43% [100 µM].
The value for `O=C(NOC1OC(CO)C(O)C(O)C1O)Nc1ccccc1` (centres undefined) was 74.5%; that for `CCc1nc2ccccc2[nH]1` was 105%; that for `COc1cc(NC(=O)c2cc3ccccc3nc2Nc2ccc(F)cc2)cc(OC)c1OC` was 47.2%.
With `N#Cc1c(-c2ccccn2)[nH]c(=S)[nH]c1=O`, the growth is 94.9%.
The value for `CC(=O)O.[In]` was 93.4%; that for `COc1cc2nc(N3CCC[C@H](NC4=CC(=O)c5ccccc5C4=O)C3)nc(N)c2cc1OC` was -64.6% (active).
On to `C/C(=N\NC(=O)Cn1c(-c2ccc(S(C)(=O)=O)cc2)nc2cc(Cl)ccc21)c1ccc(Cl)cc1`, for which the growth was 88.2%.
The value for `Nc1nc2ccc(-c3nc4ccc5[nH]ncc5c4c4c3CCC4)cc2s1` was 30.2%; that for `C/C(=N\NC(N)=S)C(C)(C)O` was 102%.
